High-throughput results as filed in PubChem BioAssay.
TROY signal inh: inhibitors of TROY-driven NF-kB signaling, primary screen, Q293 LMP1-TROYcd cells, NF-kB luciferase, uHTS | Q293 LMP1-TROYcd NF-kB luciferase reporter, 4 h | inhibition, % at 10 µM | 0.98% of 360,000 active;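 active means compounds whose plate-normalised and pattern-corrected inhibition of the luciferase reporter signal at the single screening dose is 50% or more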
EWS-Fli inh: EWS/Fli-driven NR0B1 reporter inhibitors, primary screen, A673 cells, NR0B1 luciferase, luminescence, MLPCN library; viability-normalised; inhibition, % at 12.6 µM; 0.67% of 350,000 active; AID 651661, 2012;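 active means mean inhibition of at least 50% after viability correction, with every replicate also passing that limit; inconclusive means mean reaches 50% but only one of two replicates passes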;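 further: firefly luciferase signal divided by Alamar Blue viability fluorescence both relative to DMSO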
LGR2 inh: inhibitors of bursicon-induced LGR2 CRE-luciferase signal, primary screen, cell-based, HEK293, CRE-luciferase reporter, bursicon stimulation. bursicon-stimulated, 4 h. inhibition, % at 9.99 µM. 0.35% of 380,000 active. AID 720647, 2013;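 active means drop in luminescence signal, shown as inhibition above about 50% in the replicate tests, limit read from the data, passing the limit was not always enough; inconclusive means probably only some replicates passing the limit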;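 further: agonist challenge used bursicon conditioned medium at about half maximal strength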
PAX8 reporter: inhibitors of PAX8-driven TPO luciferase reporter, primary screen, RMG-I cells, single concentration; SteadyGlo, 24 h; inhibition, % at 12.6 µM; 1.2% of 360,000 active; AID 652154, 2013;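 active means mean replicate inhibition at least 60% with every replicate also reaching 60%; inconclusive means only one of the two criteria is met; inactive means mean below 60% and not all replicates reaching 60%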;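 further: luciferase light reporting Pax8 driven TPO promoter activity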
LMP1 NFkB inh: EBV LMP1-driven NF-kappaB luciferase reporter inhibitors, primary screen, cell-based, luminescence, single point | 0.69% of 350,000 active | inhibition, % at 12.5 µM | LMP1-induced NF-kappaB luciferase reporter cells; in the data active means inhibition above about 41%; inconclusive means no clear call, values can overlap the other calls
TWEAK Fn14 block: inhibitors of TWEAK-Fn14 signaling, primary screen, luciferase reporter cells, uHTS | TWEAK-stimulated Fn14 reporter cells, luciferase luminescence, 8 h | 2% of 360,000 active | inhibition, % at 10 µM | AID 1159606, 2016; in the data active means inhibition above about 50%
Of the large screens only hits and unclear results are named; the others gave an inactive call. An excerpt weighted towards active compounds, which were near 3.1% of everything screened.

CCOC(=O)C1CCCN(C(=O)c2ccc3nc(-c4cccc(OC)c4)oc3c2)C1 (stereo not drawn)	TROY signal inh 68 (no result: EWS-Fli inh)
COc1ccc(NC(=O)N(C)C[C@H]2Oc3c(NS(=O)(=O)c4cn(C)cn4)cccc3C(=O)N([C@@H](C)CO)C[C@H]2C)cc1	none (no result: TROY signal inh, PAX8 reporter, LMP1 NFkB inh, TWEAK Fn14 block)
N#Cc1cc(NC(=O)c2ccc(Cl)cc2)ccc1Sc1ccccc1	TROY signal inh 50, TWEAK Fn14 block 64 (no result: LMP1 NFkB inh)
Cc1cc(C)cc(CC(Cc2nc3ccccc3[nH]2)c2nc3ccccc3[nH]2)c1 (stereo not drawn)	TROY signal inh 52, TWEAK Fn14 block 56 (no result: EWS-Fli inh, LGR2 inh, PAX8 reporter)
Cc1csc(NC(=O)c2cc3c(s2)CCCCC3)n1	TROY signal inh 77, TWEAK Fn14 block 95 (no result: EWS-Fli inh, LGR2 inh, PAX8 reporter)
Cc1ccc(CSCc2nc3ccccc3[nH]2)cc1	none
N#CC1=C(N)OC2=C(C(=O)CCC2)C12C(=O)N1CCCc3cccc2c31 (stereo not drawn)	LMP1 NFkB inh 84 (no result: EWS-Fli inh, LGR2 inh, PAX8 reporter)
Cc1nc2ccccc2c(=O)n1-c1cccc(NC(=O)c2cccs2)c1	none
CCC(=O)N1CC2(CN(Cc3ccccc3Cl)C2)c2c([nH]c3cc(OC)ccc23)[C@H]1CO	none (no result: TROY signal inh, LMP1 NFkB inh, TWEAK Fn14 block)
CO[C@H]1CN(C)C(=O)c2cc(NC(=O)c3cccc(F)c3)ccc2OC[C@@H](C)NC[C@H]1C	none (no result: TROY signal inh, PAX8 reporter, LMP1 NFkB inh, TWEAK Fn14 block)
O=C(C1CC1)N1CCCCN2[C@H](CO)[C@@H](c3ccc(C#CC4CC4)cc3)[C@H]2C1	none (no result: TROY signal inh, LGR2 inh, LMP1 NFkB inh, TWEAK Fn14 block)
C[C@H](CO)N1C[C@H](C)[C@@H](CN(C)C(=O)Cc2ccncc2)Oc2cc(C3=CCCC3)ccc2S1(=O)=O	none (no result: TROY signal inh, LMP1 NFkB inh, TWEAK Fn14 block)
CC(N)=Nc1ccc([N+](=O)[O-])cc1	none (no result: EWS-Fli inh)
O=C(C[C@H]1C=C[C@@H](NC(=O)Cc2cccnc2)[C@H](CO)O1)Nc1ccc(-c2ccccc2)cc1	none (no result: TROY signal inh, LMP1 NFkB inh, TWEAK Fn14 block)
O=C(C[C@H]1CC[C@H]2[C@@H](COC[C@@H](O)CN2CC2CC2)O1)NCc1ccc(Cl)cc1	none (no result: TROY signal inh, LMP1 NFkB inh, TWEAK Fn14 block)
COC(=O)c1cc2c(n1S(=O)(=O)c1ccc(C)cc1)C(=O)C(=O)c1[nH]cc(C(=O)OCc3ccccc3)c1-2	TROY signal inh 65, LMP1 NFkB inh 88, TWEAK Fn14 block 103 (no result: EWS-Fli inh, LGR2 inh, PAX8 reporter)
CCCCCc1cc(=O)oc2c(C(CCN3CCCCC3)c3ccc4c(c3)OCO4)c(OC)cc(OC)c12 (stereo not drawn)	PAX8 reporter 88
Cc1ccc(S(=O)(=O)c2c(N)n(CCCN(C)C)c3nc4ccccc4nc23)cc1	none (no result: LGR2 inh)
COc1ccc2cc(CNCCOCCOCCNCc3ccc4cc(OC)ccc4c3)ccc2c1	TROY signal inh 58, EWS-Fli inh 56, LGR2 inh 103, PAX8 reporter 117
C[C@@H]1CCCCO[C@@H](CN(C)S(=O)(=O)c2ccc(F)cc2)[C@@H](C)CN([C@@H](C)CO)C(=O)c2cc(NS(=O)(=O)c3ccc(Cl)cc3)ccc2O1	none (no result: TROY signal inh, LMP1 NFkB inh, TWEAK Fn14 block)
O=S(Cc1ccc(Br)cc1)Cc1nnc(SCc2ccc(Cl)cc2)n1-c1ccccc1 (stereo not drawn)	TWEAK Fn14 block 55 (no result: EWS-Fli inh, LGR2 inh, PAX8 reporter)
C[C@@H]1CN([C@H](C)CO)C(=O)c2cccc(NC(=O)Nc3cccc4ccccc34)c2O[C@@H]1CN(C)S(=O)(=O)c1ccc(Cl)cc1	PAX8 reporter 84 (no result: TROY signal inh, LMP1 NFkB inh, TWEAK Fn14 block)
O=C(Nc1ccccc1)C1CCN(C(=O)c2ccco2)CC1	none
C[C@@H]1CN([C@@H](C)CO)C(=O)c2cc(NC(=O)Nc3ccc(C(F)(F)F)cc3)ccc2O[C@@H](C)CCCCO[C@H]1CN(C)Cc1ccc(Cl)c(Cl)c1	PAX8 reporter 93 (no result: TROY signal inh, LMP1 NFkB inh, TWEAK Fn14 block)
CO[C@@H]1CN(C)C(=O)c2cc(NS(C)(=O)=O)ccc2OC[C@@H](C)N(Cc2cccnc2)C[C@@H]1C	none (no result: TROY signal inh, PAX8 reporter, LMP1 NFkB inh, TWEAK Fn14 block)
CN1N=C2c3ccccc3CCC2C1c1ccc(F)cc1 (stereo not drawn)	TROY signal inh 60, TWEAK Fn14 block 53 (no result: LMP1 NFkB inh)
COc1ccc(S(=O)(=O)N(C)C[C@@H]2Oc3c(NC(=O)Nc4ccc(C(F)(F)F)cc4)cccc3C(=O)N([C@@H](C)CO)C[C@H]2C)cc1	none (no result: TROY signal inh, LMP1 NFkB inh, TWEAK Fn14 block)
COc1cccc(N(CC(=O)Nc2ccc3c(c2)OCO3)S(=O)(=O)c2ccccc2)c1	none (no result: EWS-Fli inh, LGR2 inh)
CCCC#Cc1ccc2c(c1)O[C@@H](CN(C)Cc1ccc3c(c1)OCO3)[C@@H](C)CN([C@@H](C)CO)S2(=O)=O	none (no result: TROY signal inh, PAX8 reporter, LMP1 NFkB inh, TWEAK Fn14 block)
CC(C)(C)OC(=O)NCCCC[C@@H](C(=O)NCCCCCCCCCCC(=O)N1CCN(C(=O)OC(C)(C)C)CC1)n1cc(CCCC(=O)O)nn1	none
CCOC(=O)c1ccc(NC(=O)c2cccc(S(=O)(=O)N3c4ccccc4CC3C)c2)s1 (stereo not drawn)	TWEAK Fn14 block 54 (no result: EWS-Fli inh)
C[C@@H]1CN([C@H](C)CO)C(=O)c2c(c3ccccc3n2C)-c2ccccc2CO[C@@H]1CN(C)CC1CC1	none (no result: TROY signal inh, PAX8 reporter, LMP1 NFkB inh, TWEAK Fn14 block)
COc1ccc2nc(NC(=O)CN3CCN(C)CC3)sc2c1	TROY signal inh 54 (no result: EWS-Fli inh, LGR2 inh, PAX8 reporter)
